# High-throughput results deposited in PubChem BioAssay by National Center for Advancing Translational Sciences (NCATS).
# p53null 39C tox: kills p53 null cells at the nonpermissive temperature | H1299 p53-null (neo) cells, 39C, ATPlite viability, 24 h | Potency, µM (series often up to 46.1 µM), for the others: at the highest dose activity, negative = cell killing, usual class: cytotoxic | 0.97% of 55,000 active;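 note: 0% = DMSO only and -100% = full killing by 100 µM tamoxifen; nearly all actives have a fitted effect of over 50% in size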
#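 H1299 lung cancer cells, p53-null (H1299-neo) or expressing p53 A138V (H1299-p53A138V), were plated overnight at 37C, then exposed to compounds at up to 46 uM for 24 hr at 39C. Viability was read by ATP-based luminescence.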
# p53null 32C tox: kills p53 null cells at the permissive temperature; 0.62% of 55,000 active; H1299-neo p53 null cells, ATP luminescence, 24 h, 32C; Potency, µM (highest dose often 46.1 µM), inactives show at the highest dose activity change, negative = cytotoxicity, hits mostly cytotoxic; AID 903;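 note: 0% = DMSO only and -100% = full killing by 100 µM tamoxifen; nearly all actives have a fitted effect of over 55% in size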
#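 H1299-neo (p53 null) cells, 600/well, treated 24 h at 32C with compound up to 46 uM; ATPlite luminescence viability, normalized to DMSO and 100 uM tamoxifen; AC50 by Hill fit.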
# FH mod: Identification of activators of human fumarate hydratase by quantitative high-throughput screening. Fumarate hydratase, mitochondrial (Homo sapiens), P07954. FH coupled MDH/diaphorase resazurin fluorescence, 15 min. Potency, µM (titrated, usually from 79.9 µM), inactives show at the top dose activity change, negative = inhibition, usual class: inhibitors. 0.22% of 54,000 active; note: the screen sought activators but most active calls are inhibition curves; nearly all actives have a fitted effect of over 45% in size
# Target sequence (P07954 whole entry, looked up): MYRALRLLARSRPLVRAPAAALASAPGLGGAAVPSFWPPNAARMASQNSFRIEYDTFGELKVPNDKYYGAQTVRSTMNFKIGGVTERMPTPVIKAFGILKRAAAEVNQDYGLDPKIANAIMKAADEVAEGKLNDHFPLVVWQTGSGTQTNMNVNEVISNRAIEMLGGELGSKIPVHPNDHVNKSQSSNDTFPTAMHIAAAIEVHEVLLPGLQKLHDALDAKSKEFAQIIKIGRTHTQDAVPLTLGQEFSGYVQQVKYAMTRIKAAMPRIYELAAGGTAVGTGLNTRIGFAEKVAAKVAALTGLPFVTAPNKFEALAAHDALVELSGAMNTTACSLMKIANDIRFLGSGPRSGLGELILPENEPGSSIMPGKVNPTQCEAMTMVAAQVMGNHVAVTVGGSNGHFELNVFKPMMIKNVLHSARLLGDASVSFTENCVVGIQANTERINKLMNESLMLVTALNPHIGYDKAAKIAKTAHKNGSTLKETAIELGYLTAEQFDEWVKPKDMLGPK
# Starred values were filed as active, the others as inactive; ? = inconclusive; nt = no result given; ! = a repeat was not active; [ ] = dose if it differs, or a comment. Shown are actives, neighbours in structure and some others; about 1.2% of the full set was active somewhere. Calls come from the whole dose curve; as a rule, active = well fitted curve in the direction sought with a large enough effect; inconclusive = small, poorly fitted or top-dose-only effect, or another doubt; inactive = no such curve, though single readings can be large; an effect the other way counts as inactive or inconclusive. Unless noted, % is set by controls: 0 for no effect and ±100 for the full control effect; potency is the fitted concentration of half-maximal effect.
SMILES,p53null 39C tox,p53null 32C tox,FH mod
CNC1CN(c2ccc3c(=O)c(C(=O)O)cn(-c4nccs4)c3n2)CC1OC (stereo unspecified),nt,nt,-2%[13.5 µM]
CC(=O)N1CCCc2cc(S(=O)(=O)N3CCC(C(=O)N(Cc4ccccc4)C(C)C)CC3)ccc21,12%,-5%,-2%
Cc1ccc2occ(CC(=O)Nc3ccc(Cl)c(C(F)(F)F)c3)c2c1,16µM*,25%,?
C=CC1(C)CC2CCC3C(C)(C(=O)O)CCCC3(C)C2=CC1=O (stereo unspecified),nt,nt,7%[53.3 µM]
OC1(CN2CCC(COc3noc4cccc(O[C@@H]5CCOC5)c34)CC2)CCOCC1,nt,nt,20%
CCOc1cc(CN2CCN(S(=O)(=O)c3ccc(C)cc3)CC2)ccc1OC,-8%,-9%,-13%
CCc1ccc(C2=CC(c3cccc(C)c3)n3c(nc4ccccc43)N2)cc1 (stereo unspecified),10µM*,10µM*,-5%
COC(=O)C1=C(C)NC(C)=C(C(=O)OC)C1c1ccccc1[N+](=O)[O-],nt,nt,16µM*!
CCCNCCc1ccc(NS(=O)(=O)c2ccc(OC(F)(F)F)cc2)cc1,nt,nt,0%
CCC(CO)Nc1ncnc2c1cnn2-c1ccc(C)cc1 (stereo unspecified),20%,16µM*,-5%
O=C(Nc1cccc(O)c1)c1noc2c1CCc1ccccc1-2,4µM*,5µM*,nt
CC(=O)c1c(C)oc2c1cc(NS(=O)(=O)c1ccc(Br)cc1)c1ccccc12,-12%,22%,-14%
COc1ccc(/C=N/Nc2nncc3ccccc23)cc1,nt,4.5µM*,nt
CCn1c(C)cc(/C=C2/SC(=S)NC2=O)c1C,nt,18µM*,nt
O=S(=O)(Nc1ccc2oc3c(c2c1)CCCC3)c1cc(Cl)ccc1Cl,37%,79%,?
CNC(=O)c1cc(Oc2ccc(NC(=O)c3cccc(C(F)(F)F)c3)cc2)ccn1,nt,nt,-6%
CN(C(=O)c1ccc(F)cc1C(F)(F)F)C1CCN(c2nnc(-c3ccnn3C)c3ccccc23)CC1,nt,nt,-5%
COc1ccncc1C(=O)NC(=O)Nc1ccc(-c2ccccc2)c(C(F)(F)F)c1,nt,nt,0%
C=C1C(=O)O[C@@H]2CC(C)=C([C@@H](C)CCCOC(C)=O)[C@@H](O)[C@H]12,nt,nt,0%[53.3 µM]
C=C1C(=O)[C@@]23C(CC[C@@H]1[C@H]2O)[C@@]12CO[C@]3(O)[C@@H](O)[C@@H]1C(C)(C)CC[C@@H]2O (stereo partly specified),nt,nt,2%
COc1ccc(S(=O)(=O)Nc2ccc3oc4c(c3c2)CCCC4)cc1,22µM*,42%,?
COc1ccc(C2N=C(N)Nc3nc4ccccc4n32)c(OC)c1OC (stereo unspecified),-20%,2%,11%
C(#Cc1cccc(CN2CCOCC2)c1)CCN1CCCCC1,nt,nt,-1%
CCOc1ncc(S(=O)(=O)N2CCN(CC)CC2)cc1-c1nc2c(CC)n(CCOC)nc2c(=O)[nH]1,nt,nt,-2%
Cc1cc(Cl)ccc1COc1ccnn1-c1cc(C(=O)O)ccn1,nt,nt,23%
SMILES,p53null 39C tox,p53null 32C tox,FH mod
CCc1ccccc1NS(=O)(=O)c1ccc2oc(=O)c3ncn(C)c3c2c1,11%,-9%,nt
Cc1cn2cc(C(=O)N(C)CCO)cc(N[C@@H]3CCOc4cccc(C)c43)c2n1,nt,nt,5%
CN=C(N)NCCCCC/C=C(/C)CC(C)C1OC(=O)C(C)C(O)/C=C/C(C)C(O)CC(O)C(C)C(O)CCC(C)C(O)CC2(O)OC(CC(OC(=O)CC(=O)O)CC(O)CC(O)C(C)C(O)/C(C)=C/CCC1C)CC(O)C2O (stereo unspecified),nt,nt,1%[20.6 µM]
O=C(Nc1onc2c1CCCC2)c1ccccc1,?,?,-21%
CC(C)(C)c1ccc(C(=O)Nc2nnc3n2CCS3)cc1,?,10µM*,27%
Cc1cc(-c2cnc(N)c3c(-c4ccc5scnc5c4)csc23)n(C)n1,nt,nt,-9%
COc1ccccc1Nc1c2c(nc3ccc(NC(=O)c4cccc(F)c4)cc13)CCCC2,10µM*,?,?
CCCOc1cccc(C2c3c(-c4ccccc4O)n[nH]c3C(=O)N2Cc2ccco2)c1 (stereo unspecified),18µM*,44%,?
CC1C(=O)OCC2=CC[N+]3([O-])CCC(OC(=O)C(C)(O)C1(C)O)C23 (stereo unspecified),nt,nt,8%[53.3 µM]
Cc1ccc(-n2ncc3c(NC(C)c4ccccc4)ncnc32)cc1 (stereo unspecified),4%,?,-14%
C[C@@H]1CCO[C@H]2Cn3cc(C(=O)NCc4ccc(F)cc4F)c(=O)c(O)c3C(=O)N12,nt,nt,10%
Cc1ccc(Cl)cc1N1CCN(CCNC(=O)Nc2ccc(Cl)cc2)CC1,20µM*,?,-23%
COc1ccc(N2Cc3cccc(C(=O)Nc4ccc(C)cc4)c3C2=O)cc1,-10%,-6%,0%
